Screening data (PubChem)
NPC1 prom act – activators of NPC1 promoter. Huh7 NPC1 promoter luciferase reporter, 24 h. Potency, µM (highest dose often 9.22 µM), inactives show top-dose activation, actives largely listed as activators. 320,000 tested, 2.4% active. AID 485313; further: % of control where 0% means no effect; nearly all actives have a fitted effect of over 60% in size
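Quantitative HTS used a cell-based reporter: Huh7 cells stably bearing the NPC1 promoter upstream of luciferase were treated with compounds for 24 h, and promoter activation was read as luminescence.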
Rab9 promoter act – activates the Rab9 promoter. Huh7 Rab9 promoter-luciferase reporter, luminescence, 24 h. Potency, µM (top dose mostly 9.22 µM), inactives show at the highest dose activation, negative = inhibition, usual class: activators. 320,000 tested, 2.8% active; further: % of control where 0% means no effect; nearly all actives have a fitted effect of over 60% in size
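Huh7 cells stably carrying Rab9 promoter–luciferase reporter, plated 1500 cells/well, compound added after 2 h and incubated 24 h at 37 °C; luciferase luminescence then read after 10 min with detection reagent.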
ELG1 genotox – inducers of genotoxicity in HEK293T ELG1-luciferase cells. Potency, µM (titrated, usually from 46 µM), inactives show at the highest dose activity change, positive = activation, usual class: activators. 330,000 tested, 1.3% active. AID 504466. HEK293T ELG1-luciferase reporter, luminescence, 16 h; further: % of control where 0% means no effect; nearly all actives have a fitted effect of over 60% in size
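DMSO vehicle served as control against compound-treated ELG1-luciferase HEK293T cells; exposure lasted 16 hr at 37 °C and 5% CO2, followed by ONE-Glo luminescence detection after 30 min.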
ELG1 DNA repair – ELG1-dependent DNA repair inhibition; HEK293T ELG1-luciferase reporter, luminescence, 16 h; DNA damage induced by 5-fluorouridine; Potency, µM (top dose mostly 46.1 µM), for inactives: at the highest dose activity change, negative = inhibition, hits mostly inhibitors; 330,000 tested, 2.3% active; further: on the % scale 0 is the no-effect control and ±100 the full control effect; nearly all actives have a fitted effect of over 55% in size
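In this reporter screen, reduction of luminescence relative to DMSO vehicle indicated activity. Compounds and 5-fluorouridine were added together to 2,000 cells per well, incubated for 16 hr at 37 °C, then developed with ONE-Glo.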
SMN2 splice enh – increases expression of the SMN2 splice variant; Potency, µM (top dose mostly 46.1 µM), inactives show at the highest dose activity change, positive = activation, usual class: activators; 210,000 tested, 2.8% active; HEK293 SMN2-luciferase splicing reporter, luminescence, 30-36 h; further: % of control where 0% means no effect; nearly all actives have a fitted effect of over 55% in size
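HEK293 cells carry an SMN2 minigene-luciferase reporter in which exon 7 inclusion puts luciferase in frame. Cells were seeded at 2000 cells/well, attached for 10-12 hours, then exposed to compounds for 30-36 hours at 37C before ONE-Glo luminescence.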
FLuc modulator – counter-screen for miR-21 project: firefly luciferase inhibitors or activators | Potency, µM (titrated, usually from 57.5 µM), inactives show at the top dose activity change, negative = inhibition, most hits filed as inhibitors | 360,000 tested, 6.9% active | AID 588342 | P08659 | purified FLuc, Km substrates, luminescence inhibition;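 further: plate controls were vehicle for no effect and reference inhibitor for full effect; nearly all actives have a fitted effect of over 55% in size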
Target sequence (P08659 whole entry, looked up): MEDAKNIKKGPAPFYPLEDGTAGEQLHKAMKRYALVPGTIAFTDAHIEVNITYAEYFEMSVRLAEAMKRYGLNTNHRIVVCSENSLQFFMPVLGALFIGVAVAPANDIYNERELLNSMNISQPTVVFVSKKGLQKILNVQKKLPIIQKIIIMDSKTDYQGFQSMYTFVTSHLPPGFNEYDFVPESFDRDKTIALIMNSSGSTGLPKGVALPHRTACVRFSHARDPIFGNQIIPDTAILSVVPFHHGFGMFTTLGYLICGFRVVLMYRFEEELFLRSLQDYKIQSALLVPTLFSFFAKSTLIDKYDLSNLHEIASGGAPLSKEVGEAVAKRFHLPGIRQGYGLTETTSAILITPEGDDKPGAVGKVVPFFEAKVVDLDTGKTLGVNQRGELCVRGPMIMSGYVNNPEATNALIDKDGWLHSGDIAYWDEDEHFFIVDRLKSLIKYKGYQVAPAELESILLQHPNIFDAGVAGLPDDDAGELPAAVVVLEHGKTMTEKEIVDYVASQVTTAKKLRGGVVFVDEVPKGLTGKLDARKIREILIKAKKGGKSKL
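Purified P. pyralis luciferase (10nM final) with 10uM D-luciferin and 10uM ATP (Km levels) in 50mM Tris acetate pH 7.5, 10mM Mg acetate, 0.01% Tween-20, 0.05% BSA; qHTS 6-point titration, ~60 µM downward; luminescence read.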
Numbers without * were called inactive; ? = inconclusive; . = no result shown; [ ] = another dose, or the depositor's remark. This is a sample that favours compounds with a hit; in the whole collection about 9.2% have one here. The call rests on the fitted dose curve; in most records, active means well fitted curve in the direction sought with a large enough effect; inconclusive means small, poorly fitted or top-dose-only effect, or another doubt; inactive means no such curve, though single readings can be large; an effect the other way counts as inactive or inconclusive. Potency means the concentration at half of the fitted maximal effect.

SMILES	NPC1 prom act	Rab9 promoter act	ELG1 genotox	ELG1 DNA repair	SMN2 splice enh	FLuc modulator
C=CCn1cnc2c(c1=O)c1nc3ccccc3nc1n2/N=C/c1cc(OC)c(OC)c(OC)c1	5.3%	2.7%	-7.1%	5.8µM*	3.6%	-1.6%
O=C(c1ccc(Cl)cc1)c1cnc(Nc2ccccc2Cl)s1	1.78µM*	1.12µM*	?	?	22.4µM*	1.51µM*
COc1ccccc1NC(=O)NCc1ccc2c(c1)OCO2	1.8%	14.4%	-0.2%	21.7%	-21.8%	-7.3%
COc1ccccc1-c1cc(C(=O)Nc2cc(OC)c(OC)c(OC)c2)no1	.	.	.	.	-31.8%	-19.2%
O=C(Nc1nnc(Cc2ccccc2)s1)c1ccco1	?	?	16.4µM*	?	?	16.9µM*
Cc1ccc(S(=O)(=O)CCC(=O)c2ccc(F)cc2)cc1	-1.6%	10.0%	-3.3%	7.9%	.	2.6%
O=C(OCC(=O)N1CCc2ccccc21)c1ccccc1F	2.5%	3.9%	11.9%	17.3%	.	4.78µM*
O=C(NC1CC(=O)c2sccc21)c1ccc(Cl)cc1Cl (stereo not drawn)	?	2.82µM*	?	?	5.01µM*	16.9µM*
COc1cc(OC)c2cc(C(=O)N/N=C/c3ccccc3O)[nH]c2c1	-45.3%	-34.4%	?	-15.1%	.	-4.8%
c1csc(-c2nc3ccccc3s2)c1	2.51µM*	3.55µM*	?	?	.	2.69µM*
COc1cccc2cc(-c3nc4ccc(C)cc4[nH]3)c(=O)oc12	.	.	.	.	.	0.536µM*
Cc1ccc2[nH]c3c(c2c1)CCc1cn[nH]c1-3	?	?	-0.2%	14.0%	6.5%	10.7µM*
O=C(/C=C/c1ccc[nH]1)c1ccccc1	23.1%	?	8.1%	?	-5.5%	12µM*
CNC(=S)Nc1cccc(C(=O)OC)c1	3.55µM*	2µM*	17.8%	?	.	-3.3%
Cc1c(/C=N/NC(=O)c2ccc3c(c2)OCO3)cnn1C	0.9%	1.5%	2.7%	5.3%	-2.8%	?
COCCCNC(=S)N1CCN(c2nc(C)nc3sc4c(c23)CCCC4)CC1	1.9%	1.0%	-7.3%	20.6µM*	.	0.3%
CC(C)CC(=O)Nc1ccc(C(=O)Nc2cccc(O)c2)cc1	29.8%	?	?	?	.	16.9µM*
O=C(NCc1ccccc1)NC(=O)c1ccccc1F	23.6%	20.4%	?	18.2%	.	-19.5%
Cc1cc(N/N=C\c2ccccc2)nc(-c2ccccc2O)n1	22.4%	22.2%	-1.1%	?	?	6.01µM*
CCOc1ccc2[nH]c(C(=O)N/N=C/c3ccccc3OC)cc2c1	-22.4%	-15.0%	-4.3%	?	.	15.1µM*
CCC(=O)Nc1ccc2oc(-c3cccc(C)c3)nc2c1	0.112µM*	0.282µM*	0.411µM*	?	0.501µM*	0.536µM*
O=C(NC(=S)NC1CCC(O)CC1)c1ccco1 (stereo not drawn)	.	.	2.1%	?	.	.
O=C(CN(C(=O)c1csnn1)c1ccc(F)cc1)NCCc1ccccc1	0.2%	15.6%	-0.8%	-0.6%	.	0.6%
O=C(Nc1ccccc1F)Nc1ccccc1Br	26.2%	-16.9%	?	?	12.8%	16.9µM*
O=C(N/N=C/c1ccncc1)c1cc2ccccc2o1	-2.6%	-2.4%	2.3%	-0.2%	13.9%	21.3µM*
SMILES	NPC1 prom act	Rab9 promoter act	ELG1 genotox	ELG1 DNA repair	SMN2 splice enh	FLuc modulator
CCC/C(O)=C1\C(=O)CC(C)(C)CC1=Nc1cccc([N+](=O)[O-])c1	-1.0%	-1.5%	-2.6%	8.9%	.	1.4%
C/C=C/C1=CC(=O)C[C@H](c2ccc3c(c2)OCO3)C1	8.9%	-3.1%	-3.2%	9.6%	.	-1.3%
CCOC(=O)c1c(C)[nH]c(C)c1S(=O)(=O)NCC(=O)Nc1cccc(Cl)c1	.	.	.	.	.	0.3%
Cc1ccc(C2=Nc3cccnc3C(c3ccccc3)=NN2)cc1	3.55µM*	3.16µM*	?	?	12.6µM*	10.7µM*
O=C1/C(=C/C=C/c2ccco2)SC(=S)N1c1ccc(O)cc1	4.7%	6.3%	7.9%	?	.	21.3µM*
COC(=O)c1ccc(NC(=O)Nc2ccccc2C)cc1	?	?	5.2%	-14.5%	-21.1%	4.78µM*
Cc1cc(Nc2ccc(Cl)cc2)nc(-c2ccccc2O)n1	-2.4%	2.6%	-6.4%	-0.8%	.	?
CCN1C(=O)c2ccc(-c3nc4ccccc4c(=O)o3)cc2C1=O	-2.0%	4.7%	2.3%	2.8%	.	-10.7%
CCc1cccc(C)c1NC(=O)COC(=O)Cn1c(C)csc1=O	8.2%	0.7%	1.7%	-1.7%	.	1.8%
O=C(Cc1ccccc1)Nc1ccc(-c2nnc(-c3ccco3)o2)cc1	-0.2%	7.9%	2.3%	15.2%	1.0%	2.9%
CC1(C)C2CCC1(CS(=O)(=O)NC(CC(=O)O)c1cccc(Br)c1)C(=O)C2 (stereo not drawn)	-0.3%	0.2%	0.2%	12.1%	.	0.5%
CCS(=O)(=O)NCCNc1ccc([N+](=O)[O-])cc1	-3.5%	-3.4%	-2.5%	11.2%	-6.6%	-1.7%
CN(Cc1ccccc1F)C(=O)c1ccc2c(=O)n3c(nc2c1)CCC3	-3.5%	-5.7%	1.0%	15.1%	.	7.2%
CCc1nn(C(CC)C(=O)NCc2cccc(OC)c2)c(=O)c2cc3occc3n12 (stereo not drawn)	0.8%	0.3%	-0.2%	-0.7%	.	1.2%
Cc1ccc(-c2cnc3cc(C)nn3c2)cc1	0.708µM*	0.447µM*	-1.2%	?	12.6µM*	2.13µM*
COc1ccc(Nc2cc(C)nc(NCc3ccccc3)n2)cc1	-11.4%	-26.3%	-6.7%	18.3µM*	.	-19.5%
O=C(O)C1CCCCC1C(=O)Nc1ccc(-c2ccccc2)cc1 (stereo not drawn)	17.8%	?	?	?	27.1%	16.9µM*
Cc1cccc(N2CCN(C(=O)CCCCCn3c(=S)[nH]c4ccc(N5CCOCC5)cc4c3=O)CC2)c1C	-4.7%	-11.0%	-13.6%	16.4µM*	.	1.6%
CCN(CC)C(=O)c1cc(C(C)(C)C)c(O)c(C(C)(C)C)c1	-1.9%	0.4%	-0.4%	1.7%	-4.0%	-0.7%
O=c1c2ccccc2nnn1COc1ccc(F)cc1Cl	?	2.51µM*	?	?	?	?
Cc1ccc(CNC(=O)CCSCc2cccc(F)c2)cc1	1.0%	1.6%	-1.6%	7.2%	.	2.6%
